In PubChem BioAssay:
Calls of active or inactive are those of the source.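 Rule for the calls: active = viability at or below 10% of carrier control in both of two separate runs; inconclusive = viability at or below 10% in only one of the two runs; inactive = the rest.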

Assay: reduced viability of SK-BR-3 breast cancer cells – cell-based, 24 h, human, pilot screen (AID 572);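 note: compound exposure lasted between 18 and 24 h rather than exactly 24 h; 100% = carrier-treated control wells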
Details: SK-BR-3 viability, CellTiter-Glo luminescence, at 10 µM, active compounds read low

Row | Structure (SMILES) | viability
1 | CCCc1cc(C(=O)Nc2ccccc2SC)no1 | 86% (inactive)
2 | Cc1ccc(C(=O)OCC(=O)Nc2ccc3c(c2)OCO3)o1 | 110% (inactive)
3 | COC(=O)C(C#N)C(=C1C(=O)CC(C)(C)CC1=O)c1ccc(O)cc1 (stereo not given) | 90% (inactive)
4 | COC(=O)c1cc(OC)c(OC)cc1NC(=O)c1ccc(Br)o1 | 85.5% (inactive)
5 | COc1cccc(NC(=O)CSc2nnc(Cc3cccn3C)n2-c2ccc(F)cc2)c1 | 94.5% (inactive)
6 | CCOc1ccc(N(CC(=O)OC)S(=O)(=O)c2ccc(OC)c(OC)c2)cc1 | 108% (inactive)
7 | COC(=O)C1=C(C)NC(C)=C(C(=O)OC)C1C1CC=CCC1 (stereo not given) | 85% (inactive)
8 | CCCCCn1c(=O)[nH]c2cc(C(=O)NCCN3CCOCC3)ccc2c1=O | 99.5% (inactive)
9 | COc1ccccc1OCC(=O)N1CCN(c2ccccc2OC)CC1 | 93.5% (inactive)
10 | COc1cccc(-c2nc(CS(=O)(=O)CC(=O)N3CCN(c4ccccn4)CC3)c(C)o2)c1 | 90% (inactive)
11 | CC1C(=O)C(C)C(c2cccs2)NC1c1cccs1 (stereo not given) | 83% (inactive)
12 | COc1ccc(N2C(=O)CCC(C(=O)N3CCCCC3)C2c2ccc(OC)c(OC)c2)cc1 (stereo not given) | 100% (inactive)
13 | COc1cccc(NC(=O)c2nc3nc(C)cc(C(F)F)n3n2)c1 | 100% (inactive)
14 | O=C(NCCN1CCOCC1)c1ccc2c(c1)N(Cc1ccccc1F)C(=O)CS2 | 94% (inactive)
15 | CCn1cc(C(=O)NCc2ccccc2OC)c(=O)c2cc(S(=O)(=O)N(C)C)ccc21 | 78.5% (inactive)
16 | CC1Cn2c(nnc2-c2ccc(F)cc2)S1 (stereo not given) | 112% (inactive)
17 | COc1ccc(NC(=O)CN(c2ccc(C(C)C)cc2)S(=O)(=O)c2c(C)noc2C)cc1OC | 90.5% (inactive)
18 | Cc1cc(C)c(C(=O)Nc2ccc(S(=O)(=O)Nc3onc(C)c3C)cc2)c(C)c1 | 110% (inactive)
19 | COc1ccc(C2CC(c3ccco3)n3ncnc3N2)cc1 (stereo not given) | 88% (inactive)
20 | CCCCn1c(CN2CCN(c3ccccc3)CC2)nc2c1c(=O)n(C)c(=O)n2C | 89% (inactive)

Row | Structure (SMILES) | viability
21 | Cc1ccccc1NC(=O)C1CCCN(S(=O)(=O)c2cnc[nH]2)C1 (stereo not given) | 85.5% (inactive)
22 | CCOC(=O)C1CCCN(C(=O)c2cn(C)c(=O)c3cc(OC)c(OC)cc23)C1 (stereo not given) | 96.5% (inactive)
23 | O=C(C1CCN(S(=O)(=O)c2cccc3cccnc23)CC1)N1CCN(C2CCCCC2)CC1 | 102% (inactive)
24 | Cc1nnc2n(-c3ccc(Cl)cc3)c(=O)c3c4c(sc3n12)CN(C)CC4 | 84% (inactive)
25 | COc1ccc(OC)c(NC(=O)c2nnn(Cc3ccc(Br)cc3F)c2N)c1 | 80% (inactive)
26 | CCCOc1ccc2ccccc2c1/C=N/n1cnnc1 | 93% (inactive)
27 | CCOC(=O)C(C)(C)Sc1nc2c(cnn2-c2ccc(Cl)cc2)c(=O)[nH]1 | 76% (inactive)
28 | Cc1cccc(N2C(=O)CC(N3CCN(c4cccc(C(F)(F)F)c4)CC3)C2=O)c1 (stereo not given) | 94.5% (inactive)
29 | CC(=O)N1c2c(cc(Br)cc2S(=O)(=O)N2CCN(c3ccccn3)CC2)CC1C (stereo not given) | 80.5% (inactive)
30 | O=C(O)c1ccc2c(c1)C(=O)N(c1ccc(Cl)cn1)C2=O | 98% (inactive)
31 | CC(=O)c1sc(NC(=O)C2COc3ccccc3O2)nc1C (stereo not given) | 102% (inactive)
32 | COc1ccc(OC)c2[nH]c(=O)c(CCNC(=O)C(C)C)cc12 | 109% (inactive)
33 | COc1ccc(NC(=O)c2cc(C3CC3)on2)c(OC)c1 | 96.5% (inactive)
34 | Cc1noc(C(=O)Nc2ccc3c(c2)OCO3)c1Cl | 84.5% (inactive)
35 | CCC(CC)C(=O)NCCc1cc2ccc(C)cc2[nH]c1=O | 99% (inactive)
36 | CCCS(=O)(=O)N1CCN(C(=O)c2cccnc2)CC1 | 97% (inactive)
37 | CCCCn1c2c(c3ccccc31)CCc1nonc1-2 | 107% (inactive)
38 | COc1ccc(-c2[nH]c(-c3cccc(OC)c3)nc2SCC(=O)NCc2ccco2)cc1 | 95.5% (inactive)
39 | CC1=C(C(=O)OCc2ccccc2)C(c2ccco2)n2ncnc2N1 (stereo not given) | 98.5% (inactive)
40 | Cc1c(C)n(C)c2ccc(C(=O)NCc3cccs3)cc12 | 93.5% (inactive)
